KDM5B inh: blocks human KDM5B histone demethylase activity; AID 1347165; Potency, µM (series often up to 57.7 µM), hits mostly inhibitors; KDM5B demethylase, FDH-coupled NADH fluorescence (FDH is formaldehyde dehydrogenase); Q9UGL1; 220,000 tested, 2.6% active; also: potency is read from the fitted curve at half-maximal effect; 0% is about no effect; nearly all actives have a fitted effect of over 70% in size
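qHTS format, multiple compound concentrations. Buffer 50 mM HEPES pH 7.5/0.01% Tween-20; 200 nM KDM5BΔAP final; 10 min compound preincubation; substrate-mix levels 12.5 µM peptide, 25 µM α-KG, 0.25 mM NAD⁺; 30 min RT; ΔRFU.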
SNCA expr inh: reduces expression of the alpha-synuclein gene | HEK-293 SNCA-luciferase knock-in, luminescence, 24 h | Potency, µM (series often up to 57.2 µM), for the others: top-dose activity change, negative = inhibition, actives largely listed as inhibitors | 140,000 tested, 0.17% active | AID 1671194;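 also: potency is read from the fitted curve at half-maximal effect; plate controls were DMSO cells for no effect and cell-free wells for full effect; nearly all actives have a fitted effect of over 45% in size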
SNCA viab count: cell viability loss counter-screen; HEK-293-SNCA-luc viability, GF-AFC fluorescence, 24 h; Potency, µM (highest dose often 57.1 µM), for inactives: at the highest dose activity change, negative = cytotoxicity, usual class: cytotoxic; 150,000 tested, 0.12% active; AID 1671193;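 also: potency is read from the fitted curve at half-maximal effect; 0% = DMSO-treated cells and -100% = medium-only wells without cells; nearly all actives have a fitted effect of over 30% in size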
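Cytotoxicity counterscreen: after 24 h compound treatment of genome-edited SNCA-luciferase HEK-293 cells, live-cell protease substrate GF-AFC read by fluorescence after 30 min; activity scaled between DMSO (0%) and medium-only (-100%), curves Hill-fitted.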
IP6K1 inh: inhibitors of human IP6K1 | IP6K1 kinase, ADP-Glo luminescence, 2 h; hits give low values | activity change, % (series mostly up to about 58 µM) | 140,000 tested, 0.81% active | AID 1645851; in the data active = activity change below about -25%; also: % is scaled to controls: 0 for no effect and ±100 for the full control effect
Target sequence (Q92551 whole entry, looked up): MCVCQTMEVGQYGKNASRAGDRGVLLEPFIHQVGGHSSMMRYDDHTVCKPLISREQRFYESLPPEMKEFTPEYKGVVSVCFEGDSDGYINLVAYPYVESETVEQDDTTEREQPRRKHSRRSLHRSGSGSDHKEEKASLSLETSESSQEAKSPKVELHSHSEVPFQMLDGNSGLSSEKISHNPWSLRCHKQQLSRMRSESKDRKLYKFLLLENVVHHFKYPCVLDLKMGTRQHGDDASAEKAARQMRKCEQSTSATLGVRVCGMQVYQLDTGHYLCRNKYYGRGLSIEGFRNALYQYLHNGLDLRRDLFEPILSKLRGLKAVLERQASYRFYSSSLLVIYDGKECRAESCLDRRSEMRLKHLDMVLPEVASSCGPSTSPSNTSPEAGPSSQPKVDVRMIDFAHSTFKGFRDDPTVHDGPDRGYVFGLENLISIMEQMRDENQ
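ADP-Glo luminescence measures ADP made by human IP6K1 during a 2 h RT reaction with ATP/IP6 (mix at 1.3 mM/130 uM); top library doses 57.5 and 19.1 uM final.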
* = called active by the depositor; i = inactive; ? = inconclusive; · = no result given; [ ] = dose if it differs, or a comment. Hits are enriched below; roughly 2.9% of the tested compounds scored in any of these assays. Unless noted, calls follow the shape of the dose curve; as a rule, active = well fitted curve in the direction sought with a large enough effect; inconclusive = small, poorly fitted or top-dose-only effect, or another doubt; inactive = no such curve, though single readings can be large; an effect the other way counts as inactive or inconclusive.

SMILES	KDM5B inh	SNCA expr inh	SNCA viab count	IP6K1 inh
O=C(NCC1CNCCOC1)c1ccc2nc(-c3ccc(F)cc3)cn2c1 (centres undefined)	28µM*	72%	2%	-1
Cc1ccc(C)c(C(=O)NCc2nnc3cc(-c4nc(C5CC5)no4)ccn23)c1	14µM*	-18%	1%	33
Cc1noc(C)c1-c1cccc(CCOc2cnc3c(ccn3CC(=O)O)c2)c1	40µM*	-11%[87.6 µM]	10%[87.6 µM]	-5
CC(C)CC(=O)OC[C@H]1O[C@@](COC(=O)CC(C)C)(O[C@H]2O[C@H](CO)[C@@H](O)[C@H](O)[C@H]2OC(=O)CC(C)C)[C@@H](OC(=O)CC(C)C)[C@@H]1O	·	·	-13%[23.9 µM]	-1
COc1cccc(Nc2ccc3c(n2)C(C)(C(=O)NCc2cccs2)CN(C)C3)c1 (centres undefined)	28µM*	-4%[87.6 µM]	-20%[87.6 µM]	-8
COc1ccc(/C=C/C(=O)Nc2ccccc2C(=O)O)cc1OC	·	1.6µM*	2%	8
COCC(=O)NC[C@H]1CCN(Cc2ccc(C#N)cc2)C[C@H]1N(C)C	18µM*	38%	-7%[12.5 µM]	12
CC(NCc1cccs1)C1CC1 (centres undefined)	i	·	·	·
Cc1ccc2c(c1)N(C(=O)N1CCC(C(=O)NCCc3ccccc3)CC1)CC(C)O2 (centres undefined)	i	-3%	-11%	7
COc1ccc(C2CC(=O)Nc3nc(N)sc32)cc1OC (centres undefined)	i	·	·	·
COc1cc(-c2ccnc3nc(-c4cccs4)nn23)cc(OC)c1OC	14µM*	71%	-1%	1
O=C(c1cccnc1)N1CCC(OC2CCN(Cc3cccnc3)CC2)CC1	i	1%	-4%	3
O=C(Cn1ccn2nc3c(c2c1=O)CCCCC3)Nc1cc(F)ccc1F	28µM*	0%	5%	6
CCOc1ccc(NC(=O)CCNc2c(C)nc3cnccn23)cc1	20µM*	-14%	-3%	26
O=C(N[C@@H]1C[C@@H]2CO[C@H](c3ccccc3)C[C@@H]2C1)c1cc2ccccc2o1	·	·	·	3
Cc1ncsc1CN1CCC(N2CC3(CCCCC3)C2c2ccccc2)CC1 (centres undefined)	·	-3%	2%	-1
COc1ccc2cc(C(=O)N3CCN(C)CC3)[nH]c2c1	i	·	·	·
CNc1ncncc1-c1nc(-c2ccccc2)no1	28µM*	51%	-3%	-6
Cc1ccccc1C(=O)N1CCc2c(nc3cc[nH]n3c2=O)C1	28µM*	-9%	10%	13
CC1(C)CNC(=O)c2nc(CCN3CCCc4ccccc43)[nH]c2C1	16µM*	-3%	3%	-13
O=C(NCCc1ccccc1F)c1nc2sccn2c1-c1cccnc1	·	18%	-3%	5
COc1ccc(C(=O)N2CCC3(C2)C(=O)N(CCc2ccccc2)c2ccccc23)cc1 (centres undefined)	i	-11%	?	-1
O=C(Nc1ccc(Cl)cc1)c1cc(S(=O)(=O)NC2CCCCCC2)ccc1F	i	?	?	34
CN1CCCC(CN(C)C(=O)c2cc(-c3cnn(CCO)c3)nc3ccccc23)C1 (centres undefined)	32µM*	-12%	12%	8
OC[C@@H]1CN(c2ccc(-c3nc(-c4cccc(C(F)(F)F)c4)no3)cn2)C[C@H]1CO	28µM*	-1%	-9%	0
SMILES	KDM5B inh	SNCA expr inh	SNCA viab count	IP6K1 inh
N#Cc1ccc(CN2CCC3(CC2)CC(=O)c2ccccc2O3)cc1	32µM*	-24%[87.6 µM]	-17%[87.6 µM]	-4
CN(CC(=O)N1CCc2nc3cc(-c4ccccc4)[nH]n3c(=O)c2C1)S(=O)(=O)c1cnc[nH]1	28µM*	?	6%	10
Cc1ccc(C(=O)NCc2nnc3cc(-c4nc(C5CC5)no4)ccn23)cc1F	?	?	?	-3
Cc1ccsc1C(=O)N1CCc2c(nc3cc[nH]n3c2=O)C1	32µM*	3%	-3%	24
N#Cc1cccc(-c2ccnc(N[C@H]3CO[C@H]4[C@@H]3OC[C@@H]4NC(=O)c3ccc4c(c3)OCO4)n2)c1	?	-11%	-29%	-1
COc1cccc(-c2cc(C(=O)NCc3ccc(F)cc3)c3cnn(C)c3n2)c1	·	·	·	-7
COCCNc1ncccc1-c1noc([C@@H]2CCCN2C2CCN(C)CC2)n1	32µM*	13%[87.6 µM]	-6%[87.6 µM]	2
CNc1ncccc1C(=O)N1CC[C@@H](c2ccc3c(c2)OCO3)[C@H](O)C1	28µM*	?	-16%	33
CC1(C(=O)NC2CCOCC2)CCc2cnc(Nc3ccccc3)nc21 (centres undefined)	i	?	-19%[87.6 µM]	18
O=[S+]1([O-])NC2(CCN(Cc3ccc(Cl)s3)CC2)COc2ccccc21	71µM*	-19%	2%	-9

Source: PubChem (National Center for Advancing Translational Sciences (NCATS))
